The campaign covered roughly 340,000 compounds. About 6,900 (2%) were called active. Rule as the data show it: active = inhibition above about 30%; inactive = below that, where a call was filed. The sample as a whole holds a higher share of actives than the screen did.
Molecular target: D(2) dopamine receptor (Homo sapiens) (UniProt P14416)
Test: HTS Assay for Allosteric Antagonists of the Human D2 Dopamine Receptor: Primary Screen for Antagonists; also: 0% is about no effect
Details: HEK293 TREx D2 cells, calcium flux, dopamine EC80; at 10 µM; active compounds read high
Outline: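 Calcium mobilization kinetics were recorded at 1 s intervals in tetracycline-induced HEK293 T-REx D2 cells, first for 180 s after compound addition and then 180 s after EC80 dopamine.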

Chain of D(2) dopamine receptor (Homo sapiens) (P14416 whole entry, looked up): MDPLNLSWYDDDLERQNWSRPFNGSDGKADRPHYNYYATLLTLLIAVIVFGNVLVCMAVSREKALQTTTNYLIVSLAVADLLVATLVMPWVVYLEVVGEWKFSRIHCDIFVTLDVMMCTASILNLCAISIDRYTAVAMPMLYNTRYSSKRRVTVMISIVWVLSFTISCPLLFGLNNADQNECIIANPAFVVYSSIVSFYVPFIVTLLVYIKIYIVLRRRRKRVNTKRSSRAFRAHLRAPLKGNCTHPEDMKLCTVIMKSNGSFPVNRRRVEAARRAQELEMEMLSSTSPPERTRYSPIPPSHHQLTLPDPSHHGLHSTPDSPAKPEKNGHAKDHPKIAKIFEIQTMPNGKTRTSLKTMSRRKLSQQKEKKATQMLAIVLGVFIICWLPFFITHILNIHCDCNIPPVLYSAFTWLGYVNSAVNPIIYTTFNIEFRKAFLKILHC

inhibition, inactive:
Cc1cccc(N2CCN(C(=O)c3cccc(N4C(=O)C5C6C=CC(C6)C5C4=O)c3)CC2)c1C (configuration not stated) -3.04%
COc1cccc(CNC(=O)Cc2csc(Nc3nc(=S)[nH]c4ccccc34)n2)c1 -15.6%
NC(=O)c1ccsc1NC(=O)COC(=O)COc1ccc(C=O)cc1 0.0079%
Cc1ccc2[nH]c(=O)c(CN3CCCCC3)c(-c3ccccc3)c2c1 -4.98%
COc1cccc(OCC(O)CN2CCN(CCO)CC2)c1 (configuration not stated) -3.18%
CCN(CC)C(=O)CN(c1cccc([N+](=O)[O-])c1)S(=O)(=O)c1ccccc1 -8.71%
COCCNc1nc(N)c([N+](=O)[O-])c(N2CCCCCC2)n1 -9.71%
Cc1cc(F)ccc1S(=O)(=O)Nc1ccc(C(=O)N(C)Cc2ccco2)cc1 2.47%
CCO[C@@H]1OC(C(=O)N2CCOCC2)=C[C@H](C)[C@H]1CCCO -3.13%
Cc1nnc(SCC(=O)NNC(=O)c2ccc(Cl)cc2)n1CC1CCCO1 (configuration not stated) -10.1%
COc1cccc(C(=O)NCCS(=O)(=O)NCC2CCCO2)c1 (configuration not stated) 8.23%
CC(CCn1cccn1)NC(=O)CCc1nnc(CCc2ccccc2)o1 (configuration not stated) 3.4%
COCCn1cnnc1SCC(=O)Nc1cccc(S(=O)(=O)N2CCCCC2)c1 3.75%
O=C(CN1CCN(C2CCS(=O)(=O)C2)CC1)N1N=C(c2ccc(Cl)cc2)CC1c1ccco1 (configuration not stated) -10.4%
CCN(CC(=O)Nc1ccc(NC(C)=O)cc1)C(=O)CSC(=S)N1CCCC1 12.7%
OC(CNCCc1ccc(Cl)cc1Cl)COc1ccccc1 (configuration not stated) -28.1%
O=C(CN1CCN(c2ccc(O)cc2)CC1)Nc1cc(S(=O)(=O)N2CCOCC2)ccc1Cl -10.8%
COc1ccc(C)cc1NC(=O)CCCN1C(=O)NC(C)(C)C1=O -9.24%
O=C(O)Cc1sc(-c2ccccc2)nc1-c1cccs1 3.67%
COc1cc(OC)cc(-c2c(-c3ccc(F)cc3)c3cc(-c4ccc5cc[nH]c5c4)ccc3n2C)c1 3.65%
O=S(=O)(c1ccc(SCc2ccc(Br)cc2)nc1)N1CCOCC1 -7.49%
CC1CN(CCOc2ccccc2[N+](=O)[O-])CC(C)O1 (configuration not stated) 1.8%
Cc1cc(=O)oc2cc(OCCC[n+]3ccccc3)ccc12 13.4%
CN1C(=O)/C(=C\c2ccc(-c3ccccc3)o2)SC1=S 16.2%
Nc1nnc(SCn2nnc3ccccc3c2=O)s1 -2.28%
OC(COCC1COc2ccccc2O1)CN1CCN(c2ccc(F)cc2)CC1 (configuration not stated) 2.02%
Clc1ccc(C[n+]2cc(-c3ccccc3)n3c2CCC3)cc1 -18.7%
Cc1ccc2c(c1)N(C(=O)CCC(=O)NCc1cccnc1)CCO2 13.2%
COc1ccccc1/C=C/C(=O)OCC(=O)NC1CCCCCC1 -12.9%
O=CN1CCN(C(=O)c2ccc(Br)o2)CC1 -1.93%
COc1ccc(OCC(=O)NNC(=O)c2cccc(C)c2)cc1 1.66%
O=C(O)C1C2C=CC(C2)C1C(=O)NCc1ccccc1 (configuration not stated) 3.26%
O=C(NCCCn1ccnc1)c1cc(-c2ccccc2)on1 7.61%
O=C(CCNS(=O)(=O)c1ccccc1)NCCCc1ccccc1 21%
COc1ccc(CC2c3cc(OC)c(OC)cc3CC[N+]2(C)CCC(=O)OCCCCCOC(=O)CC[N+]2(C)CCc3cc(OC)c(OC)cc3C2Cc2ccc(OC)c(OC)c2)cc1OC (configuration not stated) 2.9%
O=C(COC(=O)C1(c2ccc(F)cc2)CCCC1)N1CCNC1=O 7.82%
Cc1ccn2c(=O)nc(SCC(=O)NCc3ccc(F)cc3)nc2c1 17.8%
O=C(c1ccco1)N1CCN(C(=S)Nc2cc(F)cc(F)c2)CC1 -1.02%
COc1ccc(C(=O)NCCc2ccc(S(N)(=O)=O)cc2)cc1OC 14%
COc1ccc(Nc2ncnc3sc(-c4ccccc4)cc23)c(OC)c1 -16.4%
CSCC(=O)N1CCCC(C(=O)c2cc(F)ccc2F)C1 (configuration not stated) -7.86%
Cc1ccc(S(=O)(=O)N2CCN(c3ccccc3)CC2)cc1C 26.6%
CCc1ccc(Nc2n[n+](-c3ccccc3)c(-c3cccc(Cl)c3Cl)s2)cc1 6.13%
CC(C)N(C(=O)CN1CCN(S(=O)(=O)c2ccc(Br)s2)CC1)C(C)C -1.58%
CCc1ccccc1NC(=S)N(CCN1CCCCCC1)Cc1ccco1 -0.524%
Cc1ccc(NC(=O)COC(=O)CN2CCCCCC2=O)c(C)c1 -4.24%
CCC(C)CCN1CCN=C1N(C)C (configuration not stated) -4.14%
CCN(CC)CCn1c2c(c(SCC(=O)Nc3ccc(C(C)C)cc3)nc1=O)CCC2 14.2%
COc1ccccc1CNC(=O)c1ccc(CS(=O)(=O)c2ccccc2)o1 22.7%
Cc1c(Cl)cccc1NC(=S)NCc1ccc2c(c1)OCO2 -3.97%
Cc1nn(CCOc2ccccc2)c(=O)n1-c1ccccc1F 4.74%
O=C(Nc1ccccc1C(=O)Nc1ccncc1)c1ccc([N+](=O)[O-])cc1 -16%
CC(=O)Nc1ccc(/C=N/NC(=O)c2cccs2)cc1 -20.3%
O=C(NCc1ccncc1)c1cccc(NS(=O)(=O)c2ccc(F)c(F)c2)c1 26.4%
Cc1cc(C(=O)Nc2nnc(C3CC3)s2)c(C)s1 3.85%
CCCNC(=O)NC(=O)COC(=O)CC(NC(N)=O)c1ccc(Cl)cc1 (configuration not stated) -5.2%
CCN(CC)S(=O)(=O)c1ccc(N2CCOCC2)c(NC(=O)c2ccc(=O)n(C)n2)c1 -40.6%
O=C(NC1CCN(Cc2ccccc2)CC1)c1ccc(Oc2cc(Cl)cc(Cl)c2)o1 26.7%
COc1cccc(NC(=O)COC(=O)/C=C/c2ccco2)c1 13.2%
Cc1ccc(Nc2nnc(SC(C)C(=O)NC3CC3)s2)cc1 (configuration not stated) -31.5%
CCN(CC(=O)Nc1cc(Cl)ccc1C)C(=O)CSCc1ccccc1 6.06%
Cc1cccc(OCC(O)CN2CCN(CCN3C(=O)c4cccc5cccc(c45)C3=O)CC2)c1C (configuration not stated) -17.4%
COc1cccc(CC2(CO)CCCN(Cc3nc(-c4cccs4)oc3C)C2)c1 (configuration not stated) -28.2%
CC(=O)Nc1ccc(S(=O)(=O)NC(C)C(=O)OCCOc2ccc(F)cc2)cc1 (configuration not stated) 8.18%
Nc1ccc(C(=O)N2CCN(S(=O)(=O)c3ccc(Cl)cc3)CC2)cc1[N+](=O)[O-] 1.49%
Cc1c(C)c2c(OCC(=O)NCCCO)cc3c(c2oc1=O)CCC(C)(C)O3 -0.698%
O=C(CN1CCN(C(=O)c2ccco2)CC1)Nc1ccc(Cl)c(C(F)(F)F)c1 0.954%
O=C(COc1coc(CN2CCN(c3ccccc3)CC2)cc1=O)Nc1ccccc1F 16.7%
CCOC(=O)c1cc(C)nc(S(C)(=O)=O)c1C#N 5.94%
CC(CCN1CCN=C1N(C)C)c1ccccc1 (configuration not stated) 8.97%
CN(C)CCN(C(=O)CN1C(=O)c2ccccc2C1=O)c1nc2cc3c(cc2s1)OCCO3 12.4%
COc1ccccc1CNC(=O)C1CCN(c2nc3ccccc3o2)CC1 9.79%
COc1cccc(C(=O)OCC(=O)c2[nH]c(C)c(C(C)=O)c2C)c1 8.22%
Cc1noc(C)c1COc1ccc(C(=O)NCCOc2ccccc2)cc1 -11%

inhibition, active:
O=C(CSc1ccccc1)Nc1cc(Cl)ccc1Oc1ccccc1 41.8%
Cc1ccc(C)c(NS(=O)(=O)c2ccc(OCC(=O)NCc3cccnc3)cc2)c1 42.3%
COc1ccc(/C=C/CN2CCCC(C(=O)c3cc(F)ccc3F)C2)cc1 (configuration not stated) 34.2%
COC(=O)C1=C(C)NC2=C(C(=O)c3ccccc32)C1c1ccc(-c2ccc(C(=O)O)cc2)o1 (configuration not stated) 54.8%
COc1cccc(OC)c1OCCN1CCN(C(=O)c2ccco2)CC1 63.6%
COc1c(O)ccc2c1CN1CCc3cc4c(cc3C1C2)OCO4 (configuration not stated) 74.1%
COc1ccccc1CNC(=O)CCCNS(=O)(=O)c1cccc2nsnc12 42.4%
CC(=O)Oc1ccccc1C(=O)Nc1ncc([N+](=O)[O-])s1 35%
Cc1cccc(N2CCN(Cc3c(C)n(C)n(-c4ccccc4)c3=O)CC2)c1C 41.2%
O=C(NC(=O)c1ccccc1)Nc1ccccc1O 40%
CCc1ccc(CNC(=O)C2CCCN(c3nc4ccccc4o3)C2)cc1 (configuration not stated) 39.6%
Cc1ccc(NC(=S)N(CCN2CCCCC2)Cc2ccco2)cc1C 50.8%
Cc1nnc(NC(=O)CSc2nc(C3CCCCC3)nc3ccccc23)s1 35.4%
COc1ccc(C(=O)Nc2cc(C)ccc2NC(=O)COc2ccccc2)cc1 44.4%
N#Cc1ccc(COC(=O)Cn2nnc(-c3ccccc3)n2)cc1 32.5%
Cn1c(SCC(=O)Nc2ccc(Br)cc2F)nnc1-c1ccco1 31%
CCC(=O)Nc1ccc2c(c1)nc(CCN1CCN(c3ccccn3)CC1)n2C 57%
CCn1c(C)nc2c1C(=O)c1ccccc1C2=O 34.8%
